The text below walks through data of PubChem BioAssay (NCI).

Assay [1] is described as follows: NCI Yeast Anticancer Drug Screen. Data for the rad50 strain (AID 155).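 Further: 0% = growth of vehicle-only cultures of the same strain.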 As to conditions: S. cerevisiae rad50 strain growth inhibition, active compounds read high. Summed up: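 DNA repair mutant yeast, compound exposure, growth read-out; inhibition is taken relative to vehicle.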
Assay [2] in a line: NCI Yeast Anticancer Drug Screen. Data for the mec2-1 strain (AID 157). The conditions noted are these: S. cerevisiae mec2-1 strain, active compounds read high. In a few lines: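 Growth inhibition is read against vehicle-treated controls after compound exposure of the mec2-1 yeast strain, which is defective in DNA damage repair or cell cycle control.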
Assay [3] can be described thus: NCI Yeast Anticancer Drug Screen. Data for the sgs1 mgt1 strain (AID 161).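 Further: 0% = growth of cultures given vehicle only.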 As to conditions: S. cerevisiae sgs1 mgt1 strain, active compounds read high. In a few lines: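 Growth of a repair-deficient yeast mutant was monitored after compound treatment and expressed as inhibition relative to vehicle-treated cultures.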
Assay [4] in a line: NCI Yeast Anticancer Drug Screen. Data for the cln2 rad14 strain (AID 165).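 Further: 0% = growth equal to vehicle treated cultures.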 As to conditions: S. cerevisiae cln2 rad14 strain, active compounds read high. Summed up:
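Growth inhibition, relative to vehicle-treated controls, is the read-out. The test organism is a yeast strain with defined genetic alterations, cln2 rad14.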

A short description of assay [5]: NCI Yeast Anticancer Drug Screen. Data for the bub3 strain (AID 167). As to conditions: S. cerevisiae bub3 mutant strain, active compounds read high. Summed up:
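In this screen, a yeast mutant lacking normal mitotic checkpoint function is challenged with compound. Relative growth versus vehicle gives the inhibition value.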

A short description of assay [6]: NCI Yeast Anticancer Drug Screen. Data for the mlh1 rad18 strain (AID 175). As to conditions: S. cerevisiae mlh1 rad18 strain growth inhibition, active compounds read high. Summed up:
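Cells of a genetically altered yeast strain, deficient in DNA damage repair, were treated with compound. Their growth was then compared with that of vehicle-treated cultures to give inhibition.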

[7] abbreviates: at 5.0 µM (retest, dose inferred, filed as 0.5).
Setting [8] is: at 50.0 µM (retest, dose inferred, filed as 5.0).

The panel holds about 79,000 compounds, 15% with a hit somewhere; the sample as a whole holds those more often. A number with no mark means an inactive call. Calls of active or inactive are those of the source. No stated cut-off is given here; in the data, active means growth inhibition above about 70%; inactive means the rest.

For `COc1c(C)c2c(c(O)c1C/C=C(\C)CCC(=O)O)C(=O)OC2`, the growth inhibition was 31% in assay [1] (setting [7]); 86% (active) in assay [1] (setting [8]); 85.3% (active) in assay [1] (at 50.0 µM); 11% in assay [2] (setting [7]); 88% (active) in assay [2] (setting [8]); 90.9% (active) in assay [2] (at 50.0 µM). For the same compound, the growth inhibition in assay [3] (setting [7]) was 30%; in assay [3] (setting [8]) it was 90% (active); in assay [3] (at 50.0 µM) it was 92.2% (active); in assay [4] (setting [7]), 32%; in assay [4] (setting [8]), 95% (active); in assay [4] (at 50.0 µM), 90.2% (active). Besides, the growth inhibition in assay [5] (setting [7]) was 17%; in assay [5] (setting [8]), 91% (active); in assay [5] (at 50.0 µM) it was 89.2% (active); in assay [6] (setting [7]), 38%; in assay [6] (setting [8]) it was 92% (active).

With `CCCCCCCCCCCCCCCCSC(=NCC)NCC`, the growth inhibition is 99% (active) in assay [1] (setting [7]); 99% (active) in assay [1] (setting [8]); 99.3% (active) in assay [1] (at 50.0 µM); 67% in assay [2] (setting [7]); 99% (active) in assay [2] (setting [8]); 99.7% (active) in assay [2] (at 50.0 µM). Further, the growth inhibition is 98% (active) in assay [3] (setting [7]); 100% (active) in assay [3] (setting [8]); 99.6% (active) in assay [3] (at 50.0 µM); 23% in assay [4] (setting [7]); 99% (active) in assay [4] (setting [8]); 98.3% (active) in assay [4] (at 50.0 µM). Further, the growth inhibition is 81% (active) in assay [5] (setting [7]); 99% (active) in assay [5] (setting [8]); 99.5% (active) in assay [5] (at 50.0 µM); 98% (active) in assay [6] (setting [7]); 99% (active) in assay [6] (setting [8]); 99.3% (active) in assay [6] (at 50.0 µM).

In the case of `CC1=CC(=O)C=CC1(C)C(Cl)(Cl)Cl` (stereo unspecified), the growth inhibition is -16% in assay [1] (setting [7]); -24% in assay [1] (setting [8]); -3.05% in assay [1] (at 50.0 µM); -15% in assay [2] (setting [7]); -12% in assay [2] (setting [8]); -1.55% in assay [2] (at 50.0 µM). Also, the growth inhibition in assay [3] (setting [7]) is 0%; in assay [3] (setting [8]) it was -6%; in assay [3] (at 50.0 µM), -11.6%; in assay [4] (setting [7]), -44%; in assay [4] (setting [8]), -10%; in assay [4] (at 50.0 µM), 44.3%. For the same compound, the growth inhibition in assay [5] (setting [7]) was -6%; in assay [5] (setting [8]) it was 2%; in assay [5] (at 50.0 µM), -0.65%; in assay [6] (setting [7]), -10%; in assay [6] (setting [8]) it was -22%; in assay [6] (at 50.0 µM), 1%.

For the compound `CC/C(=C(/CC)c1ccc(O)cc1)c1ccc(O)cc1`, the growth inhibition was 16% in assay [1] (setting [7]); 99% (active) in assay [1] (setting [8]); 99% (active) in assay [1] (at 50.0 µM); 6% in assay [2] (setting [7]); 99% (active) in assay [2] (setting [8]); 98.8% (active) in assay [2] (at 50.0 µM). For the same compound, the growth inhibition is 5% in assay [3] (setting [7]); 100% (active) in assay [3] (setting [8]); 99.1% (active) in assay [3] (at 50.0 µM); 39% in assay [4] (setting [7]); 99% (active) in assay [4] (setting [8]); 98% (active) in assay [4] (at 50.0 µM). The growth inhibition in assay [5] (setting [7]) is 22%; in assay [5] (setting [8]), 63%; in assay [5] (at 50.0 µM) it was 99.5% (active); in assay [6] (setting [7]), 13%; in assay [6] (setting [8]), 97% (active); in assay [6] (at 50.0 µM), 99.2% (active).

In the case of `Cn1c(COC(=O)NC2CCCCC2)c(COC(=O)NC2CCCCC2)c2ccc3cc(Cl)c(Cl)cc3c21`, the growth inhibition in assay [1] (setting [7]) is 8%; in assay [1] (setting [8]), 31%; in assay [1] (at 50.0 µM), 18.1%; in assay [2] (setting [7]), -5%; in assay [2] (setting [8]), 8%; in assay [2] (at 50.0 µM), 23.2%. Moreover, the growth inhibition was -3% in assay [3] (setting [7]); 29% in assay [3] (setting [8]); 56.5% in assay [3] (at 50.0 µM); 15% in assay [4] (setting [7]); 12% in assay [4] (setting [8]); 49.2% in assay [4] (at 50.0 µM). In addition, the growth inhibition in assay [5] (setting [7]) was 15%; in assay [5] (setting [8]), 30%; in assay [5] (at 50.0 µM), 72.7% (active); in assay [6] (setting [7]) it was 9%; in assay [6] (setting [8]) it was 11%; in assay [6] (at 50.0 µM), 21.8%.

For the compound `CCCCC(C=O)(C=C=C(C)C)CC` (stereo unspecified), the growth inhibition in assay [1] (setting [7]) was -4%; in assay [1] (setting [8]), 28%; in assay [1] (at 50.0 µM), 51.4%; in assay [2] (setting [7]), -2%; in assay [2] (setting [8]), 0%; in assay [2] (at 50.0 µM) it was 52.1%. For the same compound, the growth inhibition in assay [3] (setting [7]) was 0%; in assay [3] (setting [8]), 35%; in assay [3] (at 50.0 µM) it was 61.3%; in assay [4] (setting [7]), -7%; in assay [4] (setting [8]) it was 26%; in assay [4] (at 50.0 µM), 36.4%. For the same compound, the growth inhibition in assay [5] (setting [7]) is -13%; in assay [5] (setting [8]) it was 2%; in assay [5] (at 50.0 µM), 66.3%; in assay [6] (setting [7]), -32%; in assay [6] (setting [8]), -4%; in assay [6] (at 50.0 µM) it was 16.9%.

`c1ccc(-c2cccc(-c3ccccn3)n2)nc1`: the growth inhibition in assay [1] (setting [7]) is 93% (active); in assay [1] (setting [8]), 99% (active); in assay [1] (at 50.0 µM), 99.4% (active); in assay [2] (setting [7]), 74% (active); in assay [2] (setting [8]) it was 99% (active); in assay [2] (at 50.0 µM), 99.7% (active). For the same compound, the growth inhibition in assay [3] (setting [7]) is 91% (active); in assay [3] (setting [8]) it was 99% (active); in assay [3] (at 50.0 µM), 99.5% (active); in assay [4] (setting [7]) it was 81% (active); in assay [4] (setting [8]), 99% (active); in assay [4] (at 50.0 µM) it was 99.1% (active). The growth inhibition was 96% (active) in assay [5] (setting [7]); 99% (active) in assay [5] (setting [8]); 99.2% (active) in assay [5] (at 50.0 µM); 83% (active) in assay [6] (setting [7]); 99% (active) in assay [6] (setting [8]); 99.5% (active) in assay [6] (at 50.0 µM).

For `C=C(CO)C(=O)OC1CC(=C)C2CC(O)C(C)C2C2OC(=O)C(=C)C12` (stereo unspecified), the growth inhibition in assay [1] (setting [7]) was 20%; in assay [1] (setting [8]) it was 97% (active); in assay [1] (at 50.0 µM), 86.7% (active); in assay [2] (setting [7]), 15%; in assay [2] (setting [8]), 98% (active); in assay [2] (at 50.0 µM), 52.5%. The growth inhibition in assay [3] (setting [7]) was 10%; in assay [3] (setting [8]), 97% (active); in assay [3] (at 50.0 µM) it was 92.5% (active); in assay [4] (setting [7]), 13%; in assay [4] (setting [8]), 89% (active); in assay [4] (at 50.0 µM), 32.4%. For the same compound, the growth inhibition in assay [5] (setting [7]) was 9%; in assay [5] (setting [8]), 97% (active); in assay [5] (at 50.0 µM) it was 79.4% (active); in assay [6] (setting [7]), 26%; in assay [6] (setting [8]), 98% (active); in assay [6] (at 50.0 µM) it was 87.7% (active).

With `O=C1C=CC(=O)N1c1cccc2c1CCCC2`, the growth inhibition in assay [1] (setting [7]) is 99% (active); in assay [1] (setting [8]) it was 99% (active); in assay [1] (at 50.0 µM), 91.9% (active); in assay [2] (setting [7]), 100% (active); in assay [2] (setting [8]), 100% (active); in assay [2] (at 50.0 µM) it was 93.8% (active). Further, the growth inhibition in assay [3] (setting [7]) was 100% (active); in assay [3] (setting [8]) it was 99% (active); in assay [3] (at 50.0 µM) it was 94.7% (active); in assay [4] (setting [7]) it was 99% (active); in assay [4] (setting [8]), 99% (active); in assay [4] (at 50.0 µM) it was 93.5% (active). The growth inhibition in assay [5] (setting [7]) is 100% (active); in assay [5] (setting [8]) it was 99% (active); in assay [5] (at 50.0 µM), 93.6% (active); in assay [6] (setting [7]), 99% (active); in assay [6] (setting [8]), 99% (active); in assay [6] (at 50.0 µM), 93.1% (active).
